Laboratory results as given in PubChem BioAssay (NCI).
About 79,000 compounds went through this panel and 15% of them were active in at least one assay; those are over-represented in the sample as a whole. Unmarked numbers belong to inactive results. Calls of active or inactive are those of the source. Cut-off read from the data, not from the text of the source: active = growth inhibition above about 70%; inactive = the rest.

How the values were obtained:
[1] = NCI Yeast Anticancer Drug Screen. Data for the rad50 strain (AID 155);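 note: 0% = growth of vehicle-only cultures of the same strain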; settings: S. cerevisiae rad50 strain growth inhibition, stronger effect = higher value
In short: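 A DNA repair-deficient yeast mutant serves as the test organism; compound-induced growth inhibition is calculated against vehicle-treated cells.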

[2] = NCI Yeast Anticancer Drug Screen. Data for the mec2-1 strain (AID 157); settings: S. cerevisiae mec2-1 strain, stronger effect = higher value
In short: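 Each compound was tested on mec2-1 yeast, a strain altered in DNA damage repair or cell cycle control. Growth inhibition is reported relative to vehicle.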

[3] = NCI Yeast Anticancer Drug Screen. Data for the sgs1 mgt1 strain (AID 161);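 note: 0% = growth of cultures given vehicle only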; settings: S. cerevisiae sgs1 mgt1 strain, stronger effect = higher value
In short: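 Inhibition of yeast growth, normalised to vehicle-treated controls, is reported for a strain bearing genetic alterations in DNA damage repair.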

[4] = NCI Yeast Anticancer Drug Screen. Data for the cln2 rad14 strain (AID 165);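 note: 0% = growth equal to vehicle treated cultures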; settings: S. cerevisiae cln2 rad14 strain, stronger effect = higher value
In short: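 Test compounds were added to cln2 rad14 yeast cultures; inhibition of growth was then determined by comparison with vehicle treatment.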

[5] = NCI Yeast Anticancer Drug Screen. Data for the bub3 strain (AID 167); settings: S. cerevisiae bub3 mutant strain, stronger effect = higher value
In short: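 Inhibition values come from growth of compound-treated mutant yeast normalised to vehicle-treated controls.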

[6] = NCI Yeast Anticancer Drug Screen. Data for the mlh1 rad18 strain (AID 175); settings: S. cerevisiae mlh1 rad18 strain growth inhibition, stronger effect = higher value
In short: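 Inhibition values reflect reduced growth of mutant yeast versus vehicle-treated controls following compound exposure; the mutations affect DNA damage repair.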

[7] = at 5.0 µM (retest, dose inferred, filed as 0.5)
[8] = at 50.0 µM (retest, dose inferred, filed as 5.0)

In the case of `O=C(O)CCCc1ccc2c(c1Br)C=CC2`, the growth inhibition [1, 7] is reported as 10%, the growth inhibition [1, 8] is reported as 68% and the growth inhibition ([1]; at 50.0 µM) is reported as 72.3% (active). The growth inhibition [2, 7] was 13%, the growth inhibition [2, 8] was 72% (active) and the growth inhibition ([2]; at 50.0 µM) was 63.6%. The growth inhibition [3, 7] was 11%, the growth inhibition [3, 8] was 73% (active) and the growth inhibition ([3]; at 50.0 µM) was 87.2% (active). For the same compound, the growth inhibition [4, 7] was 11%, the growth inhibition [4, 8] was 74% (active) and the growth inhibition ([4]; at 50.0 µM) was 72.9% (active). The growth inhibition [5, 7] was 8%, the growth inhibition [5, 8] was 86% (active) and the growth inhibition ([5]; at 50.0 µM) was 94% (active). The growth inhibition [6, 7] was 3%, the growth inhibition [6, 8] was 76% (active) and the growth inhibition ([6]; at 50.0 µM) was 79.6% (active).
For `C=CCNC(=O)NC1=CSC2=NC(=O)C3(NN12)c1ccccc1-c1ccccc13`, the growth inhibition [1, 7] was -1%, the growth inhibition [1, 8] was 50% and the growth inhibition ([1]; at 50.0 µM) was 76.7% (active). For the same compound, the growth inhibition [2, 7] was -13%, the growth inhibition [2, 8] was 48% and the growth inhibition ([2]; at 50.0 µM) was 68.2%. The growth inhibition [3, 7] was -2%, the growth inhibition [3, 8] was 63% and the growth inhibition ([3]; at 50.0 µM) was 82.5% (active). For the same compound, the growth inhibition [4, 7] was 0%, the growth inhibition [4, 8] was 83% (active) and the growth inhibition ([4]; at 50.0 µM) was 73.4% (active). The growth inhibition [5, 7] was -6%, the growth inhibition [5, 8] was 66% and the growth inhibition ([5]; at 50.0 µM) was 76.4% (active). For the same compound, the growth inhibition [6, 7] was -6%, the growth inhibition [6, 8] was 64% and the growth inhibition ([6]; at 50.0 µM) was 82.1% (active).
Compound `CN1CCN(CCOC(=O)N2c3ccccc3Sc3ccccc32)CC1` has a growth inhibition [1, 7] of 1%, a growth inhibition [1, 8] of 1% and a growth inhibition ([1]; at 50.0 µM) of 9.45%. The growth inhibition [2, 7] was 2%, the growth inhibition [2, 8] was -2% and the growth inhibition ([2]; at 50.0 µM) was -13.2%. It also gave a growth inhibition [3, 7] of -1%, a growth inhibition [3, 8] of 2% and a growth inhibition ([3]; at 50.0 µM) of 45.5%. The growth inhibition [4, 7] was 0%, the growth inhibition [4, 8] was 1% and the growth inhibition ([4]; at 50.0 µM) was -13.9%. The growth inhibition [5, 7] was -2%, the growth inhibition [5, 8] was -4% and the growth inhibition ([5]; at 50.0 µM) was 15.6%. It also gave a growth inhibition [6, 7] of -4%, a growth inhibition [6, 8] of -3% and a growth inhibition ([6]; at 50.0 µM) of 4.4%.
In the case of `c1coc(C2=Nc3cccc4cccc(c34)N2)c1`, the growth inhibition [1, 7] is reported as 6%, the growth inhibition [1, 8] is reported as 84% (active) and the growth inhibition ([1]; at 50.0 µM) is reported as 50.5%. It also gave a growth inhibition [2, 7] of 5%, a growth inhibition [2, 8] of 62% and a growth inhibition ([2]; at 50.0 µM) of 10.3%. The growth inhibition [3, 7] was 36%, the growth inhibition [3, 8] was 81% (active) and the growth inhibition ([3]; at 50.0 µM) was 76.7% (active). It also gave a growth inhibition [4, 7] of 4%, a growth inhibition [4, 8] of 65% and a growth inhibition ([4]; at 50.0 µM) of 32.5%. The growth inhibition [5, 7] was 5%, the growth inhibition [5, 8] was 94% (active) and the growth inhibition ([5]; at 50.0 µM) was 36.4%. For the same compound, the growth inhibition [6, 7] was -13%, the growth inhibition [6, 8] was 96% (active) and the growth inhibition ([6]; at 50.0 µM) was 54.6%.
With `N#CSCc1c(Cl)cccc1Cl` the growth inhibition [1, 7] was 57%, the growth inhibition [1, 8] was 59% and the growth inhibition ([1]; at 50.0 µM) was 81.7% (active). For the same compound, the growth inhibition [2, 7] was 40%, the growth inhibition [2, 8] was 48% and the growth inhibition ([2]; at 50.0 µM) was 75.8% (active). For the same compound, the growth inhibition [3, 7] was 18%, the growth inhibition [3, 8] was 92% (active) and the growth inhibition ([3]; at 50.0 µM) was 82.7% (active). For the same compound, the growth inhibition [4, 7] was 68%, the growth inhibition [4, 8] was 94% (active) and the growth inhibition ([4]; at 50.0 µM) was 64.5%. The growth inhibition [5, 7] was 64%, the growth inhibition [5, 8] was 95% (active) and the growth inhibition ([5]; at 50.0 µM) was 79.1% (active). The growth inhibition [6, 7] was 30%, the growth inhibition [6, 8] was 48% and the growth inhibition ([6]; at 50.0 µM) was 79.8% (active).
